These results are taken from PubChem BioAssay AID624330 (Southern Research Specialized Biocontainment Screening …, 2012).

Out of some 340,000 compounds screened, about 2,100 (0.62%) were called active. The list is a sample of the results. Measured potencies and affinities stand elsewhere. A number with no mark means an inactive call.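 Rule for the calls: active = first-screen hits whose inhibition reached a set limit at any dose in the follow-up dose series; inconclusive = inhibition above the set first-screen limit but never retested; inactive = the rest.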

A word on the inhibition: it is the drop in the measured response relative to a control, in per cent.

For the assay, the target named is Rac GTPase-activating protein 1 (Homo sapiens) (UniProt Q9H0H5). The assay is described as follows: MgcRacGAP GTPase-activating activity inhibitors, confirmation, biochemical, ADP Hunter fluorescence, primary and confirmatory (AID 624330).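 Note: fluorescence reports GDP produced by GAP-driven GTP hydrolysis.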 Conditions: MgcRacGAP-stimulated Rac1 GTP hydrolysis, at 30 µM, hits give high values, GST-tagged Rac1 F28L mutant substrate.
Sequence of Rac GTPase-activating protein 1 (Homo sapiens) (Q9H0H5 whole entry, looked up): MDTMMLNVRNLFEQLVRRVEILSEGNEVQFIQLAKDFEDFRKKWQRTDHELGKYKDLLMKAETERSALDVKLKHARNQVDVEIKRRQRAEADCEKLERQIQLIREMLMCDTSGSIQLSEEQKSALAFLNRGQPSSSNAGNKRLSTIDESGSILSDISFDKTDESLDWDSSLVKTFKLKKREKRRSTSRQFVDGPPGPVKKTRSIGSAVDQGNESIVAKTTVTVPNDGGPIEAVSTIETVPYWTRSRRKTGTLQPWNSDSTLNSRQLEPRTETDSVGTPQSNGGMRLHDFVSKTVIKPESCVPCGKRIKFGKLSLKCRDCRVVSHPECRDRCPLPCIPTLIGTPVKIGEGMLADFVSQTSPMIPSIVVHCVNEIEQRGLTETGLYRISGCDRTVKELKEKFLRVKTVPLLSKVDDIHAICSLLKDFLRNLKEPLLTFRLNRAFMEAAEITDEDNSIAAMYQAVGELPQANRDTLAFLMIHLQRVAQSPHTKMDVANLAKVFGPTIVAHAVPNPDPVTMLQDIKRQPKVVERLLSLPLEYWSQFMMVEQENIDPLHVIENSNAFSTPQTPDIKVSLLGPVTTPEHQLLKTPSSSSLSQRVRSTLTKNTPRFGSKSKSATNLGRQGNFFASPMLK
`COC(=O)CCNC(=O)Cn1cnc2sc3c(c2c1=O)CCCC3`: the inhibition was 3.18%.

`CC1(C)CC(=O)N(Cc2ccccc2)C(=O)C1`: the inhibition was 2.51%.

On to `O=C(NCCc1ccc(F)cc1)C(=O)NCC1CCCN1S(=O)(=O)c1cccs1` (stereo not given), for which the inhibition was -7.17%.

In the case of `COc1cc(/C=N/NC(=O)C(=O)NCc2ccco2)ccc1O`, the inhibition was 17.7%.

Regarding `COC(=O)c1ccc(/C=N\NC(=O)CC(=O)NCCc2ccccc2)cc1`, the inhibition is 0.63%.

With `COc1ccc(/C=N/NC(=O)/C(=C/c2ccccc2)CCO)cc1`, the inhibition was 8.48%.

For the molecule `COc1ccc(/C=N/NC(=O)CC(=O)NCCc2ccccc2)cc1OC`, the inhibition is 1.81%.

With `CC(C(=O)Nc1ccc(S(=O)(=O)N2CCOCC2)cc1)N1CCN(c2ccccn2)CC1` (stereo not given), the inhibition was -2.88%.

Turning to `CCc1cc(C(=O)OC)c(NC(=O)CC2NCCNC2=O)s1` (stereo not given), the inhibition is 0.55%.

As to `CC(C)OCC(O)CN1CCNCC1` (stereo not given), the inhibition is 5.48%.

As for `OC(COc1ccccc1Br)CN1CCNCC1` (stereo not given), the inhibition was 1.5%.

For the molecule `CC(C)CN(CC(C)C)C(=O)C12CCC(C)(C(=O)C1)C2(C)C` (stereo not given), the inhibition was -15.8%.

Regarding `Cc1ccc(NC2CCCN(C(=O)c3cccs3)C2)cc1C` (stereo not given), the inhibition is 22.5%.

Consider `CCOc1ccc(OCc2ccc(C(=O)N3CCCC(C)C3)cc2)cc1` (stereo not given), for which the inhibition was 0.96%.

Consider `Cc1ccc(NC(=O)CN2CCCCCC2)cc1Br`, for which the inhibition is 24.2%.

As for `COCCOc1ccc(C(F)(F)F)cc1NC(=O)c1ccc(C(F)(F)F)cc1`, the inhibition was -6.51%.

`COc1ccccc1NC(=O)CN1CCN(c2ccccc2)CC1`: the inhibition is 3.59%.

As to `CN1CCN(CC(=O)Nc2ccccc2Oc2ccccc2)CC1`, the inhibition is 4.33%.

`O=C(Cc1ccccc1)N/N=C/c1cc(Br)cs1`: the inhibition was 10.7%.

For the molecule `CCCCCNCC(=O)Nc1cc(C(F)(F)F)ccc1OCCOC`, the inhibition was 29.2%.

As to `Cc1ccc(NC(=O)CN2CCCC2)cc1Br`, the inhibition is 30.6%.

Turning to `Cc1nccn1CC(=O)N/N=C/c1cc(Br)cs1`, the inhibition is 3.63%.

As to `O=C(CNC(=O)c1ccccc1)NCC(O)c1ccc([N+](=O)[O-])cc1` (stereo not given), the inhibition is -4.75%.

With `CCOCCCNC(=O)Cn1cnc2sc(C)c(S(=O)(=O)N3CCN(c4ncccn4)CC3)c2c1=O`, the inhibition was 2.97%.

Regarding `CC(C)C[C@H]1CN([C@@H](Cc2ccc(O)cc2)CN2CCC[C@@H]2CN2C(=O)C(=O)NC[C@@H]2Cc2ccccc2)C(=O)C(=O)N1CC1CCCCCC1`, the inhibition is 10.4%.

In the case of `O=C(CNC(=O)c1ccco1)NCc1ccc2c(c1)OCO2`, the inhibition was 3.26%.

With `C=CCn1c(-c2ccc(Cl)cc2)cnc1SC(C)C(N)=O` (stereo not given), the inhibition is 13.8%.

Turning to `CCOc1cc(N2CCOCC2)c(OCC)cc1NC(=O)c1ccc2ncsc2c1`, the inhibition was 9.53%.

In the case of `Cn1c(=O)c2[nH]c(Cc3cccc(O)c3)nc2n(C)c1=O`, the inhibition is -6.27%.

In the case of `O=C(Nc1ccc2c(c1)OCO2)O[C@@H]1C[C@H]2CCC(=O)N3CC[C@@H](C1)[C@@H]23`, the inhibition was 5.22%.

Consider `COc1ccc(CN2CCNC(=O)C2CC(=O)NCCc2nc(C)c3c(n2)CCC3)cc1C` (stereo not given), for which the inhibition was 3.36%.

On to `CCCCOc1ccc(NC(=O)CN2CCN(Cc3ccccc3)CC2)cc1`, for which the inhibition is 2.92%.

`CCOC(=O)N1CCN(CC(=O)Nc2ccc(C)c(Br)c2)CC1`: the inhibition is 19.6%.

In the case of `CCCCOc1ccc(NC(=O)CN2CCN(C(=O)OCC)CC2)cc1`, the inhibition was 23.5%.

Turning to `Cc1ccc(NC(=O)CCN2CCN(CCO)CC2)cc1Br`, the inhibition was 7.64%.

Consider `COc1ccc(N)cc1NC(=O)CN1CCCC1`, for which the inhibition is 30%.

As for `Cc1ccc(N)cc1NC(=O)CN1CCOCC1`, the inhibition was 9.26%.

`CCOc1ccccc1NC(=O)CSC1=NN2CCCC(=O)N=C2S1`: the inhibition was 4.37%.

In the case of `O=C(Cc1nnc(NC(=O)Nc2ccccc2)s1)NCc1ccccc1`, the inhibition was 11.4%.

For `O=C(Cc1ccccc1)NCCSCc1ccccc1`, the inhibition was 10.9%.

On to `CC(=O)NS(=O)(=O)c1ccc(NC(=O)c2cccc3ccccc23)cc1`, for which the inhibition is 5.73%.

Take `COC(=O)c1ccccc1NC(=O)c1cc(-c2ccc(C)cc2)on1`: the inhibition is -6.22%.

On to `N#CCCN1CCN(C(=S)c2ccc(-c3cccc(Cl)c3)o2)CC1`, for which the inhibition is 6.88%.

As for `Cc1ccc(N=c2ssnc2Cl)cc1`, the inhibition was 9.47%.

`Clc1nssc1=Nc1nncs1`: the inhibition is 20.4%.

Take `CCCCCCCNC(=O)C1(CC2CC(c3ccccc3)=NO2)CCN(C(=O)c2ccccc2)CC1` (stereo not given): the inhibition is 7.41%.

Regarding `O=C(Cc1cccc(C(F)(F)F)c1)N1CCCC1`, the inhibition was 1.4%.

On to `COc1ccc(Br)cc1/C=N/NC(=O)CN1CCN(Cc2ccccc2)CC1`, for which the inhibition is 2.09%.

On to `COc1ccc(C(=O)N/C(=C\c2cn(S(=O)(=O)N(C)C)c3ccccc23)C(=O)N2CCCC2)cc1`, for which the inhibition was 12%.

Turning to `CCOc1cc(/C=N/n2nnnc2N)ccc1OCc1c(C)no[n+]1[O-]`, the inhibition was 7.97%.

As to `O=C(/C=C/c1ccccc1)NC(=O)c1ccccc1O`, the inhibition is 11.1%.

For `O=C(/C=C/c1ccc(Br)cc1)NC(=O)c1ccccc1O`, the inhibition was 0.42%.

`CCN(CC)C(=O)c1[nH]cnc1C(=O)N[C@@H](CC(C)C)C(=O)OC(C)(C)C`: the inhibition was 8.38%.

With `COc1ccc2c(c1OC)C(=O)OC2CC(=O)c1ccc(O)cc1` (stereo not given), the inhibition was 12.6%.

`COc1ccc(C(=O)CC2OC(=O)c3c2ccc(OC)c3OC)cc1` (stereo not given): the inhibition is -2.86%.

Regarding `COc1cc(S(=O)(=O)N2CCCCC2)ccc1NC(=O)c1ccncc1`, the inhibition was 4.39%.

`O=C(NCc1ccccc1)c1n[nH]nc1-c1ccccc1O`: the inhibition is -8.5%.

As to `Nc1nc(N)c(N=Nc2ccccc2)c(=O)[nH]1`, the inhibition was 2.34%.

As to `Nc1nc(N)c(N=Nc2ccc(C(=O)O)cc2)c(N)n1`, the inhibition is -11.2%.

With `C[C@H](CO)N1C[C@H](C)[C@@H](CN(C)S(C)(=O)=O)Oc2ccc(NC(=O)CCN3CCOCC3)cc2C1=O`, the inhibition was 3.2%.

For `C(=N\Nc1nc(N2CCCC2)nc(N2CCCC2)n1)/c1ccncc1`, the inhibition is -2.52%.

With `COc1ccc(/C=N/Nc2nc(N3CCCC3)nc(N3CCCC3)n2)cc1`, the inhibition was 3.1%.

On to `COc1ccc(/C=N/Nc2nc(N3CCCCC3)nc(N3CCCCC3)n2)cc1[N+](=O)[O-]`, for which the inhibition was -0.88%.

Turning to `CCOc1ccc(/C=N/Nc2nc(N3CCCC3)nc(N3CCCC3)n2)cc1OC`, the inhibition was 3.96%.

Turning to `O=[N+]([O-])c1cc(/C=N/Nc2nc(N3CCCCC3)nc(N3CCCCC3)n2)ccc1O`, the inhibition is 9.9%.

Take `CCOc1cc(/C=N/Nc2nc(N3CCCC3)nc(N3CCCC3)n2)ccc1O`: the inhibition was 26.7%.

For the molecule `Cn1c(=O)c2ncn(CC(=O)NCCOCc3ccccc3Cl)c2n(C)c1=O`, the inhibition was 0.57%.

As to `O=C(CS(=O)CC(=O)Nc1cccnc1)Nc1ccc(F)cc1` (stereo not given), the inhibition was 5.58%.

Turning to `CCOc1ccccc1/C=C(\C#N)C(=O)Nc1cccc(C(=O)O)c1`, the inhibition was -4.51%.

For `CCCCN(C(=O)C1CCN(C(=O)c2ccccc2C)CC1)c1c(N)n(CCCC)c(=O)[nH]c1=O`, the inhibition is 4%.

Take `O=C(O)COCC(=O)Nc1ccc2c(c1)ncn2CCc1ccccc1`: the inhibition is 2.87%.

`NC(=O)c1ccc(NC(=O)c2cncn2-c2ccccc2)cc1`: the inhibition is 1.08%.

Regarding `CC(C)(C)C1CCC(=O)N(CCOc2ccccc2)CC1` (stereo not given), the inhibition was 5.11%.

Consider `CCN(c1ccccc1)S(=O)(=O)c1ccc(N2CCN(c3ccc(OC)cc3)CC2)nc1`, for which the inhibition was 4.13%.

Consider `CCN(c1ccccc1)S(=O)(=O)c1ccc(N2CCN(c3ccccc3O)CC2)nc1`, for which the inhibition is 5.54%.

For `CN1/C(=C\C(=O)c2cccc([N+](=O)[O-])c2)Sc2ccccc21`, the inhibition is 10.8%.

As for `CSCCC(NC(=O)c1ccc([N+](=O)[O-])cc1Cl)C(=O)OCC(=O)NC(=O)CN1CCCC1=O` (stereo not given), the inhibition is -5.24%.

For `CCOc1ccc(S(=O)(=O)N2CCN(Cc3ccccc3)CC2)cc1`, the inhibition is -12%.

As for `CCOc1ccc(CN2CCN(S(=O)(=O)c3ccc(NC(C)=O)cc3)CC2)cc1OC`, the inhibition was 10.5%.

With `Cc1ccc(S(=O)(=O)NCCC(=O)N2CCN(c3ccccc3)CC2)cc1C`, the inhibition is -2.5%.

Take `O=C(COC(=O)Cn1cnc2ccccc21)NCCCc1ccccc1`: the inhibition was 0.48%.

Turning to `O=C(CNCc1cccc(Cl)c1)N1CCc2ccccc2C1`, the inhibition was 30.6%.

Consider `O=C(CNCc1ccc(Cl)cc1)N1CCc2ccccc2C1`, for which the inhibition was 25.8%.

Turning to `CN(Cc1ccc(N(C)C)cc1)C(=O)c1cc2ccccc2o1`, the inhibition is 2.93%.

As to `C#CCOCCOCCOCCNc1nc(N2CCN(C(=O)Cn3cc(CCO)nn3)CC2)nc(N2CCN(C(=O)[C@H]([C@@H](C)CC)n3cc(CCCN=C(N)N)nn3)CC2)n1`, the inhibition is -0.25%.

Regarding `O=C(Cc1ccc([N+](=O)[O-])cc1)Nc1cccc(C(=O)N2CCCCC2)c1`, the inhibition was 6.71%.

Take `N/C(COc1ccc(Cl)cc1Cl)=N\O`: the inhibition was 7.42%.

As for `C[C@@H](NC(=O)C[C@@H]1C[C@@H]2c3cc(NS(=O)(=O)c4ccc(F)cc4)ccc3O[C@@H]2[C@@H](CO)O1)c1ccccc1`, the inhibition was 14.8%.

`CCN1/C(=C2/SC(=S)N(C)C2=O)C=Cc2cc(C)ccc21`: the inhibition was 1.56%.

In the case of `CCN1/C(=C2\C(=O)N(C)C(=S)N2C)C=Cc2cc(C)ccc21`, the inhibition is 30.1%.

For the molecule `CC(C)CNC(=S)NC1CC2CCCC(C1)N2Cc1cccs1` (stereo not given), the inhibition is -4.03%.

Consider `CCOC(=O)Nc1cc(NC(=O)OCC)c(C)nc1C`, for which the inhibition was 9.52%.

Take `CCc1nc(SCC(=O)N2CCN(c3ccccc3)CC2)c2oc3ccccc3c2n1`: the inhibition was 18.4%.

Regarding `CCc1nc(Nc2ccccc2)c2oc3ccccc3c2n1`, the inhibition was 7.79%.

On to `Cc1ccc(Nc2ncnc3c2oc2ccccc23)cc1`, for which the inhibition is 11.9%.

For `c1ccc(Nc2ncnc3c2oc2ccccc23)cc1`, the inhibition is 13%.

In the case of `CC(=O)c1ccc(Nc2ncnc3c2oc2ccccc23)cc1`, the inhibition is 5.82%.

Consider `c1ccc2c(c1)oc1c(Nc3ccc(CN4CCOCC4)cc3)ncnc12`, for which the inhibition was 14.1%.

As for `CCc1nc(Nc2ccncc2)c2oc3ccccc3c2n1`, the inhibition is 9.44%.

Take `CCc1nc(Nc2ccc(F)cc2)c2oc3ccccc3c2n1`: the inhibition is 10.5%.
